PubChem BioAssay
For part of these data: Measured potencies and affinities stand elsewhere. Calls of active or inactive are those of the source.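 Rule for the calls, unless noted: active = primary screen hit whose calcium fluorescence ratio, in both repeats, exceeds the weak agonist control mean by 3 SD; inactive = the rest.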

Experiments:
[1] = tested on: TRPC4 beta (transient receptor potential cation channel C4), mouse; assay: TRPC4 cation channel opening, retest – cell-based, Fluo4 calcium, HEK293 TRPC4beta/mu-opioid, duplicates, 10 µM, confirmation (AID 2426;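 active = fluorescence ratio normalized to control raised more than 50% in primary screen plus both repeat runs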); details: Fluo4 calcium fluorescence, at 10 µM; active compounds read high
[2] = tested on: transient receptor potential cation channel C4 beta (TRPC4), mouse; assay: TRPC4 cation channel opening, second retest – cell-based, second round, Fluo4, HEK293 TRPC4beta/mu-opioid, 1 µM, confirmation (AID 2461;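 active = primary screen active and over 50% activation in each of two duplicate runs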); details: Fluo4 calcium fluorescence, at 1 µM; active compounds read high
[3] = tested on: TRPC4 (transient receptor potential cation channel C4 beta), mouse; assay: potentiation of DAMGO EC20 TRPC4 response – cell-based, second round, Fluo-4, HEK293 TRPC4beta/mu-opioid, 1 µM, confirmation (AID 2554;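 active = primary screen hit whose fluorescence ratio, in both repeats, exceeds the weak agonist control mean by 3 SD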); details: DAMGO EC20, Fluo-4 calcium flux, at 1 µM; active compounds read high
[4] = tested on: TRPC4 beta (transient receptor potential cation channel C4), mouse; assay: potentiation of DAMGO EC20 TRPC4 response – cell-based, Fluo-4, HEK293 TRPC4beta/mu-opioid, confirmation (AID 2555); details: DAMGO EC20, Fluo-4 calcium flux, at 10 µM; active compounds read high
[5] = molecular target: Short transient receptor potential channel 4 (Mus musculus) (UniProt Q9QUQ5); assay: blockers of DAMGO-evoked TRPC4 calcium flux – cell-based, Fluo4, HEK293 TRPC4beta/mu-opioid, confirmation (AID 2636;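 active = calcium signal cut by more than 3 SD below the full-agonist control yet still positive, in both repeats and the earlier primary screen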); details: at 10 µM; active compounds read high
[6] = molecular target: Short transient receptor potential channel 4 (Mus musculus) (UniProt Q9QUQ5); assay: blockers of DAMGO-evoked TRPC4 calcium flux – cell-based, second round, Fluo4, HEK293 TRPC4beta/mu-opioid, 1 µM, confirmation (AID 2637;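 active = calcium signal ratio cut to more than 3 SD under the fully stimulated control mean yet still positive, in both repeats and the primary screen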;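 for inhibition: percent of integrated ratio relative to wells lacking test compound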); details: at 1 µM; active compounds read high
[7] = molecular target: Short transient receptor potential channel 4 (Mus musculus) (UniProt Q9QUQ5); assay: calcium entry via TRPC4 opening agents – cell-based, HEK293 TRPC4/mu-opioid, Fluo-4 calcium, dose response (AID 434937;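 active = primary screen activator hit with a dose response curve and TRPC4 channel activation at any tested dose; inactive = no activation, no dose response, or not a primary hit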)
[8] = molecular target: Short transient receptor potential channel 4 (Mus musculus) (UniProt Q9QUQ5); assay: potentiation of DAMGO-evoked TRPC4 calcium signal – cell-based, HEK293 TRPC4/mu-opioid, Fluo-4 calcium, EC20 DAMGO, dose response (AID 434941;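 active = earlier screen potentiator hit that boosts the TRPC4 ion channel at some dose, with a dose response; inactive = no potentiation, no dose response, or not a prior hit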;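 note: calcium entry triggered by an EC20 dose of DAMGO at the co-expressed mu-opioid receptor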)
[9] = molecular target: Short transient receptor potential channel 6 (Mus musculus) (UniProt Q61143); assay: TRPC6 blockade by TRPC4 inhibitor hits – cell-based, HEK293, membrane potential dye, duplicate, selectivity assay for TRPC4 inhibitor project, confirmation (AID 434948;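 active = active in primary screen and both duplicates, each dropping signal beyond three positive-control SD with fluorescence still positive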); details: HEK293 TRPC6, membrane potential dye fluorescence, at 10 µM, stimulated with maximal-effect acetylcholine; active compounds read high
[10] = molecular target: Short transient receptor potential channel 6 (Mus musculus) (UniProt Q61143); assay: TRPC6 opening by TRPC4 activator hits – cell-based, HEK293, membrane potential dye, duplicate, selectivity assay for TRPC4 activator project, confirmation (AID 434950;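 active = membrane potential signal rise above negative control mean plus 3 SD in both duplicates, also active in the earlier TRPC4 screen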); details: HEK293 TRPC6, membrane potential fluorescence, at 10 µM; activation: active compounds read high; outcome: activation
[11] = molecular target: Short transient receptor potential channel 6 (Mus musculus) (UniProt Q61143); assay: positive modulators of mouse TRPC6 channel – HEK293 cells, membrane potential dye, duplicate, selectivity assay for TRPC4 potentiator project, confirmation (AID 434952;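 active = compound raising the membrane signal above positive-control mean plus 3 SD in both repeats, and a primary screen hit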); details: HEK293 TRPC6, membrane potential dye fluorescence, at 10 µM, maximal acetylcholine added after compound; active compounds read high
[12] = molecular target: Short transient receptor potential channel 4 (Mus musculus) (UniProt Q9QUQ5); assay: calcium flux activators in TRPC4/5HT1a cells, counter-screen for TRPC4 activator project, cell-based, second counter screen, HEK293 TRPC4/5HT1a, Fluo-4 (AID 434977;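 active = calcium signal rise above buffer-control mean plus 5 SD in both duplicates, and also a hit in the primary screen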); details: Fluo-4 calcium flux, at 10 µM; active compounds read high
[13] = serotonin-gated TRPC4 signal block – cell-based, second counter screen, HEK293 TRPC4/5HT1a, Fluo-4, counter-screen for TRPC4 inhibitor project, confirmation (AID 434978;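 active = primary screen active whose calcium signal fell more than 3 SD beyond the full-serotonin control mean in both duplicate plates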;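 for outcome: serotonin given first at submaximal then at maximal dose after compound preincubation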); details: Fluo-4 calcium flux, at 10 µM, serotonin added to trigger calcium flux; active compounds read high
[14] = tested on: TRPC4 (mouse), co-expressed with 5HT1a in HEK293; assay: enhancement of serotonin-evoked TRPC4 response – cell-based, second counter screen, HEK293 TRPC4/5HT1a, Fluo-4, counter-screen for TRPC4 potentiator project, confirmation (AID 434979;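 active = signal rise over 3 SD above mean of control wells given weak agonist, in both repeats and first screen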); details: Fluo-4 calcium flux, at 10 µM, serotonin added at its EC20 dose; active compounds read high
[15] = nonspecific calcium rise without TRPC4 – cell-based, HEK293 mu-opioid receptor line, counter-screen for TRPC4 activator project, confirmation (AID 449723;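 active = hit in primary screen, with calcium signal over 5 SD above buffer well mean in both duplicates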;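 note: counter screen cells carry the mu-opioid receptor alone and lack TRPC4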); details: HEK293 mu-opioid cells, Fluo-4 calcium fluorescence, at 10 µM; active compounds read high
[16] = nonspecific potentiation of DAMGO calcium response – cell-based, HEK293 mu-opioid receptor line, counter-screen for TRPC4 allosteric potentiator project, confirmation (AID 449724;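 active = calcium signal rise more than 3 SD above the low-dose agonist control mean, in both duplicate plates and the primary screen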); details: HEK293 mu-opioid receptor cells, Fluo-4 calcium flux, at 10 µM, compound added before EC20 DAMGO stimulus; active compounds read high

Short transient receptor potential channel 4 (Mus musculus), sequence (Q9QUQ5 whole entry, looked up): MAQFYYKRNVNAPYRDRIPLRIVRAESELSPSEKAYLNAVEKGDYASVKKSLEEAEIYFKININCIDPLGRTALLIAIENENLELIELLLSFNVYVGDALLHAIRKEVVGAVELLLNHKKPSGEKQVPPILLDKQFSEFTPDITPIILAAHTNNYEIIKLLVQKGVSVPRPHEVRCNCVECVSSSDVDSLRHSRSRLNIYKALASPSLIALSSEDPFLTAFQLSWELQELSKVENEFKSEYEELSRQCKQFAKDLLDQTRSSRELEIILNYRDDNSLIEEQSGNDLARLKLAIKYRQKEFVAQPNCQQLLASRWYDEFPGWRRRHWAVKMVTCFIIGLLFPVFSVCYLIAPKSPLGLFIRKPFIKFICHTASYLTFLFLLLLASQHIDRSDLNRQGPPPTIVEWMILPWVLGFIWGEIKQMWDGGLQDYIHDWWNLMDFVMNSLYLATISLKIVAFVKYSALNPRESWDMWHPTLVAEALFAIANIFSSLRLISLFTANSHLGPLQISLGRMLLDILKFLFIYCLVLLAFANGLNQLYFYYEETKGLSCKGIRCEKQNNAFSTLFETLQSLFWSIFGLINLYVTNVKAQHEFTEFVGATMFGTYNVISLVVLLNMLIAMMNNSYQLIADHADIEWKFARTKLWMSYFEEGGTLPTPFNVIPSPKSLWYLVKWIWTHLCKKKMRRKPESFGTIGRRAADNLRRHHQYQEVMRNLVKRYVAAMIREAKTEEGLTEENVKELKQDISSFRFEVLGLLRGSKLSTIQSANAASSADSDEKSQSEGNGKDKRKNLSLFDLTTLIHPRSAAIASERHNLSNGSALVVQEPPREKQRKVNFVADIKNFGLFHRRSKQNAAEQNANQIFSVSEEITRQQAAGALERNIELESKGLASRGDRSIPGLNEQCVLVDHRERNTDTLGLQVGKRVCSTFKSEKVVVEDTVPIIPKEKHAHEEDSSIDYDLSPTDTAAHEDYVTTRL
Short transient receptor potential channel 6 (Mus musculus), sequence (Q61143 whole entry, looked up): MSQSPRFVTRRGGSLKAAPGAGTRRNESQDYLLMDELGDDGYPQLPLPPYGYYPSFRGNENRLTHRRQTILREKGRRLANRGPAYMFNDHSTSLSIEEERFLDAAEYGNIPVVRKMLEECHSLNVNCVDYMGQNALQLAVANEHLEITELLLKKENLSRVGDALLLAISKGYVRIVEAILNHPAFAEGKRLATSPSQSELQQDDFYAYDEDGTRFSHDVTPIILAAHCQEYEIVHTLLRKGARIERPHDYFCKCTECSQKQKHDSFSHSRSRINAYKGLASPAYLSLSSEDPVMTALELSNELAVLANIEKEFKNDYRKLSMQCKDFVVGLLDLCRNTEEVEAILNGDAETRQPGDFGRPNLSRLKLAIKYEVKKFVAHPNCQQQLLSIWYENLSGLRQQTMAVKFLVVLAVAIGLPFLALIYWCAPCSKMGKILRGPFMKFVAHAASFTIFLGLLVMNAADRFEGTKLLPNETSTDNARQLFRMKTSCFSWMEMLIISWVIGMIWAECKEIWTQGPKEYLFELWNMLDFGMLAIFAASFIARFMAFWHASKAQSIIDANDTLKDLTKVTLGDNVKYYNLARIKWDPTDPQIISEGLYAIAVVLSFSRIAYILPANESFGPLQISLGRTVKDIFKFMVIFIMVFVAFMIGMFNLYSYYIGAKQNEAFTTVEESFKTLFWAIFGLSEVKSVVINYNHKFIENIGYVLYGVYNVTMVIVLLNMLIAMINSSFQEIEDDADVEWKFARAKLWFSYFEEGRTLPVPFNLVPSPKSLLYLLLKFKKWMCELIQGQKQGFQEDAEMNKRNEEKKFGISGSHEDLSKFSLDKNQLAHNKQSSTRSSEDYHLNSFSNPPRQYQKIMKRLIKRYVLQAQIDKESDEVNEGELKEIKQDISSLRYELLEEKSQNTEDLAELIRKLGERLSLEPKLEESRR

Compound | outcome [1] | outcome [2] | outcome [3] | outcome [4] | inhibition [5] | inhibition [6] | outcome [7] | outcome [8] | outcome [9] | outcome [10] | outcome [11] | outcome [12] | outcome [13] | outcome [14] | outcome [15] | outcome [16] | outcome [6] | inhibition [13]
CN(C)C(CNC(=O)CCc1nc2ccccc2s1)c1ccccc1 (stereo not given) | inactive | inactive | inactive | inactive | 96% (active) | 86% (active) | inactive | inactive | inactive | inactive | inactive | inactive | inactive | inactive | inactive | inactive |  | 
COCCn1c(SCc2ccc(F)cc2)nc2ccccc2c1=O | inactive | inactive | inactive | inactive | 96% (active) |  | inactive | inactive | inactive | inactive | inactive | inactive |  | inactive | inactive | inactive | inactive | 21.6% (active)
CCOC(=O)C1(Cc2ccccc2)CCN(Cc2ccc(C)s2)CC1 | inactive | inactive | inactive | inactive | 88% (active) |  | inactive | inactive | inactive | inactive | inactive | inactive |  | inactive | inactive | inactive | inactive | 13.9% (active)
OCc1ccccc1CNCc1ccccc1 | inactive | inactive | inactive | inactive | 95% (active) | 52% (active) | inactive | inactive | inactive | inactive | inactive | inactive |  | inactive | inactive | inactive |  | 18.7% (active)
COCCn1c(SCC(=O)Nc2ccccc2OC)nc2c([nH]c3ccccc32)c1=O | inactive | inactive | inactive | inactive | 71% (active) |  | inactive | inactive | inactive | inactive | inactive | inactive |  | inactive | inactive | inactive | inactive | 36.6% (active)
Cc1cc(OCc2cc(C(=O)NCCN3CCCCC3CO)no2)cc(C)c1Cl (stereo not given) | inactive | inactive | inactive | inactive | 93% (active) |  | inactive | inactive | inactive | inactive | inactive | inactive |  | inactive | inactive | inactive | inactive | 21.5% (active)
N#CCCn1cc(CNCc2ccccc2)c(-c2cccc([N+](=O)[O-])c2)n1 | inactive | inactive | inactive | inactive | 65% (active) | 36% (active) | inactive | inactive | inactive | inactive | inactive | inactive |  | inactive | inactive | inactive |  | 30.7% (active)
CC1Oc2ccccc2C=C1/C=N/Nc1ccc(C(=O)O)cc1 (stereo not given) | inactive | inactive | inactive | inactive | 82% (active) | 51% (active) | inactive | inactive | inactive | inactive | inactive | inactive |  | inactive | inactive | inactive |  | 38.1% (active)
COc1ccc(CN(C)C(=O)c2ccc(NC(=O)CC3SC(N4CCCC4)=NC3=O)cc2)c(OC)c1 (stereo not given) | inactive | inactive | inactive | inactive | 56% (active) |  | inactive | inactive | inactive | inactive | inactive | inactive | inactive | inactive | inactive | inactive | inactive | 
CC(=O)N(c1ccc(Cl)cc1)c1c[nH]c2ccccc12 | inactive | inactive | inactive | inactive | 94% (active) |  | inactive | inactive | inactive | inactive | inactive | inactive |  | inactive | inactive | inactive | inactive | 22.3% (active)
CCOC(=O)CSc1nc2c(sc(=S)n2Cc2ccco2)c(=O)n1-c1ccccc1 | inactive | inactive | inactive | inactive | 68% (active) | 42% (active) | inactive | inactive | inactive | inactive | inactive | inactive | inactive | inactive | inactive | inactive |  | 
CCOc1cc(/C=C2\C(=N)N3N=CSC3=NC2=O)ccc1OS(=O)(=O)c1ccccc1 | inactive | inactive | inactive | inactive | 96% (active) |  | inactive | inactive | inactive | inactive | inactive | inactive |  | inactive | inactive | inactive | inactive | 16.2% (active)
O=C(CSc1nc2ccccc2c(=O)n1CCCO)N1CCc2ccccc21 | inactive | inactive | inactive | inactive | 94% (active) | 67% (active) | inactive | inactive | inactive | inactive | inactive | inactive |  | inactive | inactive | inactive |  | 13.1% (active)
Cc1cc(C)c(S(=O)(=O)c2ccccc2C)c(OCC(C)(C)C)n1 | inactive | inactive | inactive | inactive | 91% (active) | 43% (active) | inactive | inactive | inactive | inactive | inactive | inactive |  | inactive | inactive | inactive |  | 15.5% (active)
O=C(Nc1ccccc1Oc1cccnc1)C1CCCN(Cc2ccc(F)cc2)C1 (stereo not given) | inactive | inactive | inactive | inactive | 87% (active) | 43% (active) | inactive | inactive | inactive | inactive | inactive | inactive |  | inactive | inactive | inactive |  | 30.2% (active)
